A selection: hits, their analogues and other compounds. The true share with any hit is near 17%.
TGFb inhibitor: TGF-b pathway inhibition; AID 588855; Potency, µM (highest dose often 46.1 µM), for the others: top-dose activity, negative = inhibition, most hits filed as inhibitors; hit rate 1.2% among 410,000; HepG2 CAGA-GFP TGF-b/SMAD3 reporter, GFP fluorescence, 18 h; TGF-beta stimulated, 500 pg/mL final; note: % is set by controls: 0 for no effect and ±100 for the full control effect; nearly all actives have a fitted effect of over 65% in size
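Smad-responsive CAGA-GFP expression was quantified in HEPG2 cells exposed to compounds and 500 pg/mL final TGF-beta for 18 h at 37 degrees C; unstimulated wells defined full inhibition.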
DT40 TDP1 CPT: DT40-hTDP1 cell growth loss with CPT | chicken DT40 Tdp1-/-;hTDP1 cells + 20 nM CPT, ATP luminescence, 48 h | Potency, µM (titrated, usually from 46.2 µM), inactives show top-dose activity change, negative = growth inhibition, most hits filed as inhibitors | hit rate 12% among 420,000; note: % is set by controls: 0 for no effect and ±100 for the full control effect; nearly all actives have a fitted effect of over 55% in size
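Chicken DT40 Tdp1-/- cells stably complemented with human TDP1 were seeded at 400 cells/well in medium containing 20 nM camptothecin, exposed to pin-transferred compounds, and grown at 37 °C for at least 48 hr. Viability was read as ATP luminescence.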
TDP1 cell noCPT: qHTS for Inhibitors of human tyrosyl-DNA phosphodiesterase 1 (TDP1): qHTS in cells in absence of CPT; DT40 Tdp1-/- hTDP1 cells, no CPT, ATP luminescence, 48 h; hit rate 15% among 420,000; Potency, µM (titrated, usually from 46.2 µM), inactives show top-dose activity change, negative = growth inhibition, usual class: inhibitors; note: % is set by controls: 0 for no effect and ±100 for the full control effect; nearly all actives have a fitted effect of over 55% in size
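Growth kinetics read by CellTiter-Glo luminescence after ≥48 hr at 37 °C. Cells: DT40 Tdp1-/- stably carrying human TDP1, 400 per well, compound exposure in the absence of CPT (DMSO vehicle).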
HepG2 tox: HepG2 cytotoxicity, counter-screen for TGF-b inhibitors; Potency, µM (highest dose often 46.1 µM), without a hit: at the top dose activity change, negative = cytotoxicity, usual class: cytotoxic; hit rate 0.76% among 410,000; HepG2 CAGA-GFP viability, ATP luminescence, 18 h; AID 588856
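CellTiter-Glo luminescence gave cytotoxicity after 18 hours at 37 degrees C. The cells were HepG2 CAGA-GFP in 1% FBS DMEM, stimulated with 500 pg/mL TGF-beta after compound addition. %Activity was normalised to no-cell wells (complete cell-killing) and DMSO (no toxicity), and curves were fitted and classified.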
HT1080-NT tox: kills 2HG-producing HT-1080-NT fibrosarcoma cells; Potency, µM (titrated, usually from 46.1 µM), for the others: at the highest dose activity, negative = less viability, actives largely listed as cytotoxic; hit rate 1.6% among 360,000; HT-1080-NT fibrosarcoma viability, CellTiter-Glo ATP luminescence, 48 h; AID 686970;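 note: NT is the 2HG producing partner of a matched IDH1 knockdown line; 0% = DMSO-treated cells and -100% = media-only wells without cells; nearly all actives have a fitted effect of over 55% in size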
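HT-1080-NT fibrosarcoma cells (2HG-overproducing), 750 cells/well in RPMI with 5% FBS, dosed after 2 h and incubated 48 h at 37C. CellTiter-Glo luminescence normalized to DMSO and no-cell wells; concentration-response curves fitted and classed.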
HT1080 IDH1KD tx: kills HT-1080 cells with IDH1 knockdown | HT-1080 IDH1 knockdown viability, ATP luminescence, 48 h | Potency, µM (titrated, usually from 46.1 µM), for inactives: at the highest dose activity, negative = toxicity, hits mostly cytotoxic | hit rate 2% among 360,000 | AID 686971;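 note: 0% = DMSO wells and -100% = cell-free medium wells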
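Knockdown cells (IDH1KD HT-1080) received compounds 2 h after plating at 750 cells/well and were kept 48 h at 37 °C in 5% FBS RPMI. A CellTiter-Glo luminescence read gave % activity for curve fitting.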
* = called active by the depositor; u = inconclusive; x = no result given. Calls come from the whole dose curve; as a rule, active = well fitted curve in the direction sought with a large enough effect; inconclusive = small, poorly fitted or top-dose-only effect, or another doubt; inactive = no such curve, though single readings can be large; an effect the other way counts as inactive or inconclusive. Potency is the fitted concentration of half-maximal effect.

SMILES	TGFb inhibitor	DT40 TDP1 CPT	TDP1 cell noCPT	HepG2 tox	HT1080-NT tox	HT1080 IDH1KD tx
Cc1cc2nc(CCN(C(=S)NCC(C)C)C3CCCC3)[nH]c2cc1C	-10%	u	23µM*	-34%	u	u
Cc1cc2n(n1)CCC(=O)N2Cc1ccc(C(=O)Nc2cc(Cl)ccc2C)cc1	u	u	21µM*	-25%	x	x
CCC(=O)N1Cc2cc(C(=O)Nc3nccs3)nc(-c3cccc(-c4ccccc4OC)c3)c2[C@@H]1CCO	x	4.6µM*	4.6µM*	x	u	-11%
CN(C)c1ncc2ncc(=O)n(Cc3cccs3)c2n1	x	u	21µM*	x	x	x
N#Cc1ccc(Nc2nc(NCc3ccccc3)nc3ccsc23)cc1	4%	6.5µM*	1.8µM*	-34%	u	-28%
COc1cc(/C=C/c2ccc3cccc(O)c3n2)ccc1O	u	u	16µM*	-53%	-30%	u
NC(=O)CSc1ncc2c(n1)-c1ccccc1N(Cc1ccccc1)S2(=O)=O	2%	-25%	-8%	3%	x	x
COc1ccc(Cl)cc1-n1nnc(-c2nc(-c3ccc4c(c3)OCO4)no2)c1C	x	1%	-8%	-5%	x	x
O=C(Nc1ccc(Cl)cc1F)C1CC(=O)N(Cc2ccco2)C1 (centres undefined)	0%	0%	-1%	-5%	-1%	1%
O=C(O)CC(NC(=O)C1c2ccccc2Oc2ccccc21)c1ccc(OC2CCCC2)cc1 (centres undefined)	-21%	3%	5%	-16%	1%	-15%
O=[N+]([O-])c1cccc2ccc(/C=C/c3cccc(Br)c3)nc12	-11%	-7%	u	-23%	-11%	-13%
COc1ccc(-n2cnc3c(sc4nc(N5CCOCC5)c5c(c43)CCCC5)c2=O)cc1	-2%	18µM*	23µM*	29%	24%	2%
O=S(=O)(Nc1nc2ccccc2nc1Nc1cccc(S(=O)(=O)N2CCCCC2)c1)c1ccccc1	71%	6.5µM*	5.8µM*	-40%	6.5µM*	u
CCOc1ccc(NC(=O)CSc2nc3ccsc3c(=O)n2CCC(C)C)cc1	0%	u	u	-14%	x	x
Cc1cc([N+](=O)[O-])nn1Cc1ccc(C(=O)N/N=C/c2ccc(O)cc2O)cc1	u	u	u	-14%	u	2.1µM*
CCN(CC)CCN(Cc1cc2cccc(C)c2[nH]c1=O)C(=S)Nc1ccccc1	-1%	u	u	-38%	-11%	-20%
O=[N+]([O-])c1ccc(OC(F)F)c(/C=N/n2cnnc2)c1	5%	5.8µM*	6.5µM*	29%	-23%	u
O=c1cc(-c2ccccc2)nc(Cc2c(Cl)cccc2Cl)[nH]1	0%	-2%	21%	3%	13%	12%
O=C(COc1ccccc1)Nc1nnc(-c2ccc(Cl)cc2)o1	22%	u	u	1%	-4%	-10%
